The panel holds about 79,000 compounds, 15% with a hit somewhere; the sample as a whole holds those more often. No stated cut-off is given here; in the data, active means growth inhibition above about 70%; inactive means the rest.
Key:
[1] = NCI Yeast Anticancer Drug Screen. Data for the rad50 strain (AID 155);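 further: 0% = growth of vehicle-only cultures of the same strain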; conditions: S. cerevisiae rad50 strain growth inhibition; at 50.0 µM; active compounds read high
How it was run: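 DNA repair mutant yeast, compound exposure, growth read-out; inhibition is taken relative to vehicle.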

[2] = NCI Yeast Anticancer Drug Screen. Data for the mec2-1 strain (AID 157); conditions: S. cerevisiae mec2-1 strain, at 50.0 µM, active compounds read high
How it was run: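 mec2-1 yeast strain, carrying an alteration in DNA damage repair or cell cycle control, was exposed to compounds; growth inhibition was measured relative to vehicle-treated controls.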

[3] = NCI Yeast Anticancer Drug Screen. Data for the sgs1 mgt1 strain (AID 161);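 further: 0% = growth of cultures given vehicle only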; conditions: S. cerevisiae sgs1 mgt1 strain, at 50.0 µM, active compounds read high
How it was run: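 Growth of a repair-deficient yeast mutant was monitored after compound treatment and expressed as inhibition relative to vehicle-treated cultures.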

[4] = NCI Yeast Anticancer Drug Screen. Data for the cln2 rad14 strain (AID 165);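 further: 0% = growth equal to vehicle treated cultures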; conditions: S. cerevisiae cln2 rad14 strain, at 50.0 µM, active compounds read high
How it was run: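 Yeast carrying cln2 and rad14 alterations (cell cycle control and DNA damage repair) were exposed to compounds. Growth inhibition was measured against vehicle-treated controls.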

[5] = NCI Yeast Anticancer Drug Screen. Data for the bub3 strain (AID 167); conditions: S. cerevisiae bub3 mutant strain, at 50.0 µM, active compounds read high
How it was run: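 In this screen, a yeast mutant lacking normal mitotic checkpoint function is challenged with compound. Relative growth versus vehicle gives the inhibition value.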

[6] = NCI Yeast Anticancer Drug Screen. Data for the mlh1 rad18 strain (AID 175); conditions: S. cerevisiae mlh1 rad18 strain growth inhibition; at 50.0 µM; active compounds read high
How it was run: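 Growth inhibition of the yeast strain was measured after compound exposure and expressed relative to vehicle-treated controls. The strain carries defined defects in DNA damage repair.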

Measured: growth inhibition

CCOC(=O)C(/C=N/C(=S)Nc1c(C)cccc1C)=C(/O)c1ccccc1
inactive: [1] -50.3% | [2] -21.6% | [3] -26.1% | [4] -18.6% | [5] -21.2% | [6] -33.4%

COc1ccc2ccccc2c1C1=NC(C)(C)CO1
inactive: [1] -6.65% | [2] -18.6% | [3] 2.6% | [4] 18.5% | [5] -3.8% | [6] -16.6%

CC1C[C@]2(C)C(=O)N(c3ccccc3)C(=N)[C@@H]2N(C)c2ccccc21 (stereo not given in full)
inactive: [1] -14.2% | [2] 6.7% | [3] -3.55% | [4] -4.15% | [5] 25.9% | [6] -15.8%

C/C=C(\C)c1cc(=O)c2c(C)cc3c(c2o1)C(=O)c1c(O)c(C2CC(C)(N(C)C)C(OC(C)=O)C(C)O2)cc(C2CC(N(C)C)C(O)C(C)O2)c1C3=O (stereo not given)
inactive: [1] 17% | [2] 1.95% | [3] 9.8% | [4] 7.35% | [5] 8.15% | [6] -59.6%

Nc1ccc(C2=Nc3ccccc3SC(c3ccccc3O)C2)cc1 (stereo not given)
inactive: [1] 24.8% | [2] 13.5% | [3] 11.5% | [4] 19% | [5] 50.8% | [6] 6%

CCCCCCC(=O)/C=C/c1ccc(OC)cc1
inactive: [1] -12.5% | [2] -6.55% | [3] -14% | [4] 3.6% | [5] -11.6% | [6] -16.1%

COc1cccc(C2c3cc4c(cc3OC(N3CCOCC3)C2C)OCO4)c1OC (stereo not given)
inactive: [1] -25.4% | [2] -10.1% | [3] -7.85% | [4] 2.55% | [5] -2.05% | [6] -6.1%

CCOCCOCCOCc1nc(C#N)c(N)o1
inactive: [1] -35.6% | [2] -23.3% | [3] -27.8% | [4] -14.8% | [5] -30.5% | [6] -63.4%

Nc1ccn(C2OC(CCl)C(O)C2O)c(=O)n1 (stereo not given)
inactive: [1] 17.2% | [2] 3.2% | [3] -4.15% | [4] 4.1% | [5] -39.9% | [6] -36.1%

COC(=O)C1(C)C(=O)NC(=O)CC1C (stereo not given)
inactive: [1] 9.65% | [2] 0% | [3] 1% | [4] -30.5% | [5] -2.5% | [6] -3.2%

COc1ccc(C2c3cc4c(cc3OC(NNS(=O)(=O)c3ccc(C)cc3)C2C)OCO4)cc1 (stereo not given)
inactive: [1] -22.4% | [2] 12.9% | [3] 9.55% | [4] 4.4% | [5] -5.1% | [6] 34.2%

CC(=O)OCC(OC(C)=O)C(OC(C)=O)C(C=NN(C(C)=O)S(=O)(=O)c1ccc(/C=C2\NC(=O)NC2=O)cc1)OC(C)=O (stereo not given)
inactive: [1] -4.6% | [2] -30.9% | [3] -17.9% | [4] 14% | [5] -17.8% | [6] -7.15%

CCOC(=O)c1cnc(SC)nc1Nc1ccc(OC)cc1
inactive: [1] 47.4% | [2] 8.55% | [3] 7.35% | [4] 9.6% | [5] 21.2% | [6] 50.1%

NNS(=O)(=O)c1ccc(Oc2ccc(S(=O)(=O)NN)cc2)cc1
inactive: [1] 10.8% | [2] 10.1% | [3] 24.6% | [4] -4.9% | [5] 14.9% | [6] 30.9%

CCn1c2ccccc2c2nnc(NCCCO)nc21
inactive: [1] -14.7% | [2] -31.3% | [3] -16.5% | [4] -1.25% | [5] -51.7% | [6] 7.55%

COC(=O)C1=C(O)C(C(=O)OC)[C@@]2(O)[C@@H](C(=O)OC)[C@H](C)C[C@@H]1[C@@H]2C(=O)OC (stereo not given in full)
inactive: [1] 41.6% | [2] 15.4% | [3] 47% | [4] -1.05% | [5] 23.1% | [6] 38.5%

COc1ccc(NC(C)=O)c([N+](=O)[O-])c1
inactive: [1] 23.3% | [2] 0.25% | [3] 19.3% | [4] 16.3% | [5] -8.35% | [6] 6.3%

CC1CP(=O)(Cc2ccccc2)C(C)(c2ccccc2)C1=O (stereo not given)
inactive: [1] -18.4% | [2] -0.95% | [3] 31.4% | [4] -4.2% | [5] 40.2% | [6] -6.5%

O=C(/C=C\c1ccc(Cl)cc1)c1ccccc1
inactive: [1] -23.1% | [2] -34.5% | [3] 15.3% | [4] -6.4% | [5] 12.7% | [6] 2.05%

COc1ccc2c(c1)OC(c1cccnc1)C(c1ccccc1)C2=O (stereo not given)
inactive: [1] -5.45% | [2] -27.9% | [3] 17.9% | [4] 15.4% | [5] 16.1% | [6] -0.05%

From PubChem BioAssay (NCI)
